Inconclusive results are not listed. The call rests on the fitted dose curve; in most records, active means well fitted curve in the direction sought with a large enough effect; inconclusive means small, poorly fitted or top-dose-only effect, or another doubt; inactive means no such curve, though single readings can be large or run the other way.
These compounds were tested against Isocitrate dehydrogenase [NADP] cytoplasmic (Homo sapiens) (UniProt O75874) (assay: qHTS for Inhibitors of mutant isocitrate dehydrogenase 1 (IDH1): WT assay for probe SAR). Settings: WT IDH1 enzyme, NADPH diaphorase/resazurin fluorescence; series mostly up to 100 µM; activity change, negative = inhibition: at the top concentration.
Source text: Malignant glioblastomas (WHO grade IV), including primary and secondary glioblastomas, are among the most lethal with a median survival of one year, and unfortunately they are also the most prevalent type of brain tumors. By and large the standard of care of gliomas remains the use of the oral alkylating agent temozolomide and radiotherapy following surgical tumor resection. There is an urgent unmet medical need for novel therapeutics for gliomas. IDH mutations occur in up to 70% of grade II-IV secondary glioblastomas, and IDH1 R132H is the most prevalent mutation. […] Wild-type (WT) IDH1 catalyzes the conversion of isocitrate to -ketoglutarate with the concomitant reduction of NADP+ to NADPH. In contrast, IDH1 R132H catalyzes the conversion of -ketoglutarate to 2-hydroxyglutarate (2-HG) with the concomitant oxidation of NADPH to NADP+ [5]. Recently, a second significant advancement for the field was the finding that IDH is an oncogene, and that its metabolic product 2-HG may contribute to the pathogenesis of IDH-mutated cancers. […] Although this link to cancer is tantalizing, the direct evidence of how 2-HG drives pathogenesis of gliomas and AML remains a subject of further research. The goal of this selectivity assay is to identify small-molecule inhibitors of WT IDH1 using a biochemical assay that measures product NADPH production through the use of a diaphorase/resazurin-coupled system. Inhibition of the WT IDH1 enzymatic reaction leads to a decrease in the amount of NADPH relative to a DMSO control and a concomitant decrease in the fluorescence of the diaphorase/resazurin enzyme product resorufin at 590 nm. Compounds were screened as concentration-titration series that ranged from 100 microM to 5 nM. NIH Molecular Libraries Probe Production Network [MLPCN] NIH Chemical Genomics Center [NCGC] MLSCN Grant: R03 DA032129 PI Name: Dr. Lenny Dang
Compounds or DMSO were dispensed into black, solid 96-well plates at 1 microL/well. Then, 40 microL/well enzyme buffer was dispensed in 20 mM Tris buffer, pH 7.5, containing final concentrations of 10 mM MgCl2, 20 mM NaCl, 0.05% BSA, 2 mM beta-ME and […] WT IDH1. These were incubated at RT for 60 minutes. The substrate and detection buffer (10 microL; 20 mM Tris buffer, pH 7.5, containing final concentrations of 10 mM MgCl2, 20 mM NaCl, 0.05% BSA, 0.05 mM NADP+, 0.00053 mM diaphorase, 0.04 mM resazurin and 0.07 mM isocitrate) was added to start the enzymatic reaction. The reaction progressed for 30 minutes at RT and which point 25 microL/well of 2% SDS was added as a stop solution. Following 1 minute of shaking on an oribital shaker, the fluorescence intensity was monitored on a Spectramax M5 plate reader (Ex 544, Em 590, bodipy filter). The %Activity was determined from the corrected fluorescence values. As no specific WT IDH1 inhibitors have been identified in the literature, 1x (0.65 nM) and 0x WT IDH1 enzyme controls (untreated) were included to normalize %Activity of identified inhibitors; 0x enzyme values corresponded to 100%Activity (full inhibition), while 1x WT IDH1 enzyme values were used to normalize 0%Activity (no inhibition ). Concentration-response curves were fitted to the signals arising from the resulting fluorescence. The concentration-response curves were then classified based on curve quality (r2), response magnitude and degree of measured activity, and compounds were subsequently categorized based on their curve class. […] Keywords: Isocitrate dehydrogenase, IDH1, IDH1 R132H, 2-HG, 2-hydroxyglutarate, AML, glioma, MLSMR, MLPCN, NIH Roadmap, qHTS, NCGC

Chain of Isocitrate dehydrogenase [NADP] cytoplasmic (Homo sapiens) (O75874 whole entry, looked up): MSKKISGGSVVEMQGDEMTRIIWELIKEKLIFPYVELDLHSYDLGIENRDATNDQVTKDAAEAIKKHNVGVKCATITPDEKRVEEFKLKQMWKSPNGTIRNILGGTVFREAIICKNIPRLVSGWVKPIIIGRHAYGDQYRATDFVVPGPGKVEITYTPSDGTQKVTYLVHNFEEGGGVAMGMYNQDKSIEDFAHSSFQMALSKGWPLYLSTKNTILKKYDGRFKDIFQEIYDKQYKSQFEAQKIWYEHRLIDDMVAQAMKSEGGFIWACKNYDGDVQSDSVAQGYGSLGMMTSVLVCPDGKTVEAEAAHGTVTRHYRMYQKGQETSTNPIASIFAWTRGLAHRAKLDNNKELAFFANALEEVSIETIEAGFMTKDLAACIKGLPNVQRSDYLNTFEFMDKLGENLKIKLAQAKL

Activity change, negative = inhibition, inactive:
COc1ccc(N(C(=O)C2COc3ccccc3O2)C(C(=O)NC2CCCCC2)c2ccccc2)cc1OC (configuration not stated) -23.7%
Cc1ccccc1C(C(=O)NC1CCCCC1)N(C(=O)c1ccccn1)c1cccc(F)c1 (configuration not stated) -8.53%
Cc1ccccc1C(C(=O)NC1CCCCC1)N(C(=O)CNS(=O)(=O)c1ccccc1)c1cccc(F)c1 (configuration not stated) -28.3%
Cc1nc(C)c(C(=O)N(c2cccc(F)c2)C(C(=O)NC2CCCCC2)c2ccccc2)s1 (configuration not stated) -3.93%
Cc1ccccc1C(C(=O)N(C)C1CCCCC1)N(C(=O)Cc1cccs1)c1cccc(F)c1 (configuration not stated) -5.27%
Cc1ccccc1C(C(=O)NCc1ccccc1)N(C(=O)Cc1cccs1)c1cccc(F)c1 (configuration not stated) -2.69%
Cc1ccccc1C(C(=O)NC1CCCC1)N(C(=O)Cc1cccs1)c1ccccc1 (configuration not stated) -12.6%
COc1ccc(N(C(=O)Cc2cccs2)C(C(=O)NC2CCCC2)c2ccccc2C)cc1OC (configuration not stated) -8.38%
COc1ccc(N(C(=O)Cn2cnc3ccccc32)C(C(=O)NC2CCCCC2)c2ccccc2)cc1 (configuration not stated) -10.3%
O=C(NC1CCCC1)C(c1cccs1)N(C(=O)Cc1cccs1)c1cccc(F)c1 (configuration not stated) -4.71%
COc1ccc(C(C(=O)NC2CCCC2)N(C(=O)Cc2cccs2)c2cccc(F)c2)cc1OC (configuration not stated) -4.45%
O=C(NC1CCCC1)C(c1ccccc1)N(C(=O)Cc1cccs1)c1cccc(F)c1 (configuration not stated) -6.55%
COc1cccc(C(C(=O)NC2CCCCC2)N(C(=O)c2cccs2)c2ccc3c(c2)OCO3)c1 (configuration not stated) -13.6%
O=C(NC1CCCCC1)C(c1ccncc1)N(C(=O)Cc1cccs1)c1cccc(F)c1 (configuration not stated) -7.26%
Cc1ccc(C(C(=O)NC2CCCC2)N(C(=O)Cc2cccs2)c2cccc(F)c2)o1 (configuration not stated) -4.68%
COc1cc(OC)cc(N(C(=O)Cc2cccs2)C(C(=O)NC2CCCC2)c2ccccc2C)c1 (configuration not stated) -4.77%
COc1cccc(N(C(=O)Cc2cccs2)C(C(=O)NC2CCCC2)c2ccccc2)c1 (configuration not stated) -5.76%
O=C(NC1CCCCC1)C(C1CCCC1)N(C(=O)Cc1cccs1)c1cccc(F)c1 (configuration not stated) -4.81%
Cc1ccccc1C(C(=O)NC1CCCCC1)N(C(=O)Cc1cccs1)C(C)C (configuration not stated) -0.19%
Cc1ccccc1C(C(=O)NC(C)(C)C)N(C(=O)Cc1cccs1)c1cccc(F)c1 (configuration not stated) -7.04%
COc1ccccc1CN(C(=O)Cc1cccs1)C(C(=O)NC1CCCCC1)c1ccccc1F (configuration not stated) -8.28%
Cc1ccccc1C(C(=O)NC1CCCC1)N(C(=O)Cc1cccs1)c1ccccc1F (configuration not stated) -15%
